NPC1 promoter act – activates the NPC1 promoter; Huh7 NPC1 promoter luciferase reporter, 24 h; Potency, µM (doses to about 9.22 µM), inactives show at the top dose activation, actives largely listed as activators; 320,000 compounds, 2.4% hits; further: % of control where 0% means no effect; nearly all actives have a fitted effect of over 60% in size
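Readout is luciferase luminescence, reflecting NPC1 promoter activation in stably transfected Huh7 cells after 24 h compound exposure at 37 °C in reduced-serum medium with 10% FBS.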
SMN2 splice enh – increases expression of the SMN2 splice variant | 210,000 compounds, 2.8% hits | HEK293 SMN2-luciferase splicing reporter, luminescence, 30-36 h | Potency, µM (titrated, usually from 46.1 µM), inactives show at the top dose activity change, positive = activation, hits mostly activators; further: % of control where 0% means no effect; nearly all actives have a fitted effect of over 55% in size
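qHTS luciferase splicing reporter: luminescence rises when SMN2 exon 7 is included in transfected HEK293 cells. Compound exposure lasted 30-36 h at 37C, with 4.5 mM final sodium butyrate as control, followed by a ONE-Glo read.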
FLuc modulator – inhibits or activates purified firefly luciferase, miR-21 counter-screen. purified FLuc, Km substrates, luminescence inhibition. Potency, µM (top dose mostly 57.5 µM), inactives show top-dose activity change, negative = inhibition, most hits filed as inhibitors. 360,000 compounds, 6.9% hits;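 further: plate controls were vehicle for no effect and reference inhibitor for full effect; nearly all actives have a fitted effect of over 55% in size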
Target sequence (P08659 whole entry, looked up): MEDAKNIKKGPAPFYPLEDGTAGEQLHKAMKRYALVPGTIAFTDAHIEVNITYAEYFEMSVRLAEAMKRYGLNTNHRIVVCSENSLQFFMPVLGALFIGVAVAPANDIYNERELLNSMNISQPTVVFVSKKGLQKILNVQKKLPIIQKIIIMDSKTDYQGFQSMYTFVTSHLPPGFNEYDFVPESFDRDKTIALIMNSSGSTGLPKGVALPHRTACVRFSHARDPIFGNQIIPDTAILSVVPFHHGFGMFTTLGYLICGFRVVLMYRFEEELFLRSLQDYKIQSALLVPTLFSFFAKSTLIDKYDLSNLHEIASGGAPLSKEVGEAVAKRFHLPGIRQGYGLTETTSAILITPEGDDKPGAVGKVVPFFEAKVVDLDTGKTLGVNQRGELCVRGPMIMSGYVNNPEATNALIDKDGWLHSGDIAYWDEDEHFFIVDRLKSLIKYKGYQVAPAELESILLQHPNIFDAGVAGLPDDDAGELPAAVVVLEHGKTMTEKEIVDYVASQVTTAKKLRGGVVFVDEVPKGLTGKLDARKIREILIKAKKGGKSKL
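Purified P. pyralis luciferase, 10 nM final, with Km-level 10 uM D-luciferin and 10 uM ATP in 50 mM Tris acetate pH 7.5, 10 mM Mg acetate, 0.01% Tween-20, 0.05% BSA; 6-point qHTS titration about 60 µM downward; luminescence read.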
ELG1 genotoxic – inducers of genotoxicity in HEK293T ELG1-luciferase cells; Potency, µM (highest dose often 46 µM), for inactives: at the top dose activity change, positive = activation, usual class: activators; 330,000 compounds, 1.3% hits; HEK293T ELG1-luciferase reporter, luminescence, 16 h; further: % of control where 0% means no effect; nearly all actives have a fitted effect of over 60% in size
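ELG1-luciferase HEK293T cells, 2,000/well; compound pinned in; 16 hr, 37 °C, 5% CO2; ONE-Glo, 30 min RT; luminescence on CCD imager.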
Rab9 prom act – activates the Rab9 promoter | Potency, µM (doses to about 9.22 µM), for inactives: at the top dose activation, negative = inhibition, usual class: activators | Huh7 Rab9 promoter-luciferase reporter, luminescence, 24 h | 320,000 compounds, 2.8% hits; further: % of control where 0% means no effect; nearly all actives have a fitted effect of over 60% in size
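Stable Rab9-luc Huh7, 1500 cells/well, 2 h settle; cmpd in DMSO, 24 h, 37 °C/5% CO2; luciferase reagent 10 min RT; luminescence.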
* hit, by the source's call; ? = inconclusive; · = no result shown; ! = not confirmed by another sample; [ ] = another dose, or the depositor's remark. The list is not random: actives were taken first. Their share in the collection is about 7.5%. The call rests on the fitted dose curve; in most records, active means well fitted curve in the direction sought with a large enough effect; inconclusive means small, poorly fitted or top-dose-only effect, or another doubt; inactive means no such curve, though single readings can be large; an effect the other way counts as inactive or inconclusive. Potency means the concentration at half of the fitted maximal effect.

SMILES	NPC1 promoter act	SMN2 splice enh	FLuc modulator	ELG1 genotoxic	Rab9 prom act
CN(C)c1cccc(/C=C(\C#N)c2ccccc2)c1	?	·	1.2µM*	4.1µM*	0.5µM*
O=C1c2ccccc2C(=O)C1c1ccncc1	1.3µM*	7.9µM*	3.4µM*	3.2µM*	0.5µM*
COc1cccc(/C=c2\sc3nc(-c4cccs4)nn3c2=O)c1OC	0%	17%	8.5µM*	2%	-3%
c1ccc2[nH]c(CSc3nc4ccccc4s3)nc2c1	29%	-31%	15µM*	8%	23%
COc1ccc(C(=O)NCCc2nnc3ccc(SCC(=O)Nc4ccccc4)nn23)cc1	1.6µM*	·	3µM*	?	2.8µM*
O=S(=O)(CCC1CCCCN1)c1ccccc1 (centres undefined)	5%	·	1%	-5%	-4%
COc1ccc(CNC(=O)Cn2ccc3cc(S(=O)(=O)N4CCCCC4)ccc32)c(OC)c1	·	·	-6%	·	·
COC(=O)C(C(=O)OC)[C@@H]1c2ccccc2[C@H]2C(=C[C@@H](C)[C@H]3C(=O)N(c4ccccc4)C(=O)[C@H]32)N1C(=O)OC	·	-11%[9.22 µM]	·	·	·
COc1ccc(C(=O)Nc2cccc(NC(=O)c3cccs3)c2)cc1OC	5%	·	11µM*	-6%	8%
Cc1cnc(NC(=O)c2cncc(Br)c2)s1	2.2µM*	·	8.5µM*	?	1.3µM*
Cc1nc(-c2ccc(NC(=O)C3CCCCC3)cc2)cs1	3.2µM*	25µM*	2.1µM*	2.3µM*	2.8µM*
O=C(Nc1ccccc1)c1cccnc1N1CCCC1	5%	-10%	0%	1%	-4%
N#CCCSc1ccccc1NC(=O)c1ccc(S(=O)(=O)N2CCCC2)cc1	-5%	-17%	?	-2%	-2%
Cc1cc(NC(=O)c2ccc(Cl)cc2Cl)no1	1.4µM*	·	8.5µM*	?	2.8µM*
O=c1c2ccccc2nc2ccc(NCc3cccs3)nn12	3.5µM*	16µM*	8.5µM*	-20%	1.6µM*
COc1ccc(N(C)C(=O)NCc2noc3ccc(C)cc23)c(OC)c1	·	·	1%	·	·
COC(=O)Cc1ccc(NC(=O)c2ccc(Br)o2)cc1	?	?	17µM*	18µM*	?
CN(c1ccccc1)S(=O)(=O)c1nnc(NC(=O)C2CCCCC2)s1	-2%	·	0.67µM*!	2%	3%
CC(/C=C/c1ccccc1)=N\Nc1nc(-c2ccccc2)cs1	-4%	-23%	4%	-8%	-4%
O=c1c2c(nc3cc(-c4cccc(F)c4)[nH]n13)CCC2	1.6µM*	8.9µM*	6µM*	?	1.1µM*
O=C(NCCC(=O)N1CCN(S(=O)(=O)c2ccc(Cl)cc2)CC1)Nc1ccccc1	-1%	·	0%	0%	2%
Cc1ccnc(Nc2nc(-c3ccc(O)cc3O)cs2)c1	?	·	17µM*	14%	?
C=CCNC(=O)c1c(Cl)cnn1-c1ccc(C)cc1	2µM*	·	17µM*	?	3.2µM*
N=C1C2=C3Sc4ccccc4N3CCCC2=NN1c1cccc(S(=O)(=O)O)c1	-4%	·	19µM*	-1%	-2%
CCC1CCC(C(=O)NC(C(=O)NCCN(CC(C)C)CC(C)C)C(C)C)CC1 (centres undefined)	·	-1%	2%	·	·
SMILES	NPC1 promoter act	SMN2 splice enh	FLuc modulator	ELG1 genotoxic	Rab9 prom act
O=C(Nc1ccccc1C(=O)O)c1ccc2ccccc2n1	?	?	6µM*	?	?
CCCS(=O)(=O)c1c(S(=O)(=O)CCC)c2c3ccccc3ccn2c1C(N)=O	-7%	0%	3%	-3%	-5%
COc1ccc(CCNC(=O)COC(=O)c2cc3ccccc3oc2=O)cc1OC	·	·	·	-1%	·
C/C(=N/NC(=O)OC(C)(C)C)c1ccco1	?	14µM*	19µM*	?	2.5µM*
Nc1ccc2ncccc2c1	13%	?	-11%	4%	5%
O=c1oc2ccccc2c(O)c1/C=N/c1ncccn1	2%	-27%	?	5%	3%
CN(c1ccc(C(=O)NCCSC(C)(C)C)cc1)S(=O)(=O)c1ccccc1	-1%	·	0%	-5%	-4%

Bioassay records: PubChem, National Center for Advancing Translational Sciences (NCATS)
